From PubChem BioAssay AID1159580 (chemical genetic matrix, 2015)
Where “and” joins values, the source holds several entries; their conditions need not be identical. Equal entries are not always repeated. Out of some 5,500 compounds screened, about 2,000 (36%) were called active. Another 18% or so got no clear call; they are omitted. Some of the results follow. A number with no mark means an inactive call. Cut-off read from the data, not from the text of the source: active = normalized growth mostly below about 0.91 (no sharp cut-off); inconclusive = no clear call, values can overlap the other calls; inactive = mostly above about 0.92.

Assay: chemical genetic growth profiling, strain panel (AID 1159580);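 note: tested at 20 µM; growth read once vehicle control cultures reached saturation at 30 °C; 1 = growth at the plate median or of vehicle wells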
Conditions: growth OD

CNC1(C)C2CCC(C2)C1(C)C (stereo unspecified)
normalized growth (S. cerevisiae deletion strains, locus YJR075W, strain HOC1, stronger effect = lower value): 1 and 1.01 | normalized growth (S. cerevisiae deletion strains, locus YKL009W, strain mrt4, stronger effect = lower value): 1.03 | normalized growth (S. cerevisiae deletion strains, locus YKL068W, stronger effect = lower value): 0.989 | normalized growth (S. cerevisiae deletion strains, locus YKL085W, strain MDH1 (second series), stronger effect = lower value): 1.02 | normalized growth (S. cerevisiae deletion strains, locus YKL085W, strain MDH1, stronger effect = lower value): 1.02 | normalized growth (S. cerevisiae deletion strains, locus YKL160W, strain elf1, stronger effect = lower value): 0.97 | normalized growth (S. cerevisiae deletion strains, locus YKL190W, strain CNB1, stronger effect = lower value): 0.977 | normalized growth (S. cerevisiae deletion strains, locus YKR001C, strain vps1, stronger effect = lower value): 0.997 | normalized growth (S. cerevisiae deletion strains, locus YKR026C, strain gcn3, stronger effect = lower value): 1 | normalized growth (S. cerevisiae deletion strains, locus YKR091W, strain srl3, stronger effect = lower value): 1 | normalized growth (S. cerevisiae deletion strains, locus YLL001W, strain dnm1, stronger effect = lower value): 0.948 | normalized growth (S. cerevisiae deletion strains, locus YLL026W, stronger effect = lower value): 0.996 | normalized growth (S. cerevisiae deletion strains, locus YLL041C, strain sdh2, stronger effect = lower value): 0.988 | normalized growth (S. cerevisiae deletion strains, locus YLR027C, strain aat2, stronger effect = lower value): 0.996 | normalized growth (S. cerevisiae deletion strains, locus YLR039C, strain RIC1, stronger effect = lower value): 0.959 | normalized growth (S. cerevisiae deletion strains, locus YLR058C, strain SHM2, stronger effect = lower value): 0.979 | normalized growth (S. cerevisiae deletion strains, locus YLR102C, strain apc9, stronger effect = lower value): 0.981 | normalized growth (S. cerevisiae deletion strains, locus YLR113W, strain HOG1, stronger effect = lower value): 0.934 | normalized growth (S. cerevisiae deletion strains, locus YLR221C, strain rsa3, stronger effect = lower value): 0.976 | normalized growth (S. cerevisiae deletion strains, locus YLR258W, strain gsy2, stronger effect = lower value): 1.02 | normalized growth (S. cerevisiae deletion strains, locus YLR262C, strain YPT6 (second series), stronger effect = lower value): 1 | normalized growth (S. cerevisiae deletion strains, locus YLR262C, strain YPT6, stronger effect = lower value): 0.934 | normalized growth (S. cerevisiae deletion strains, locus YLR268W, strain sec22, stronger effect = lower value): 0.965 | normalized growth (S. cerevisiae deletion strains, locus YLR320W, strain mms22, stronger effect = lower value): 0.982 | normalized growth (S. cerevisiae deletion strains, locus YLR330W, strain CHS5, stronger effect = lower value): 0.987 | normalized growth (S. cerevisiae deletion strains, locus YLR342W, strain FKS1 (second series), stronger effect = lower value): 1.08 | normalized growth (S. cerevisiae deletion strains, locus YLR342W, strain FKS1, stronger effect = lower value): 0.99 | normalized growth (S. cerevisiae deletion strains, locus YLR357W, strain rsc2, stronger effect = lower value): 0.987 | normalized growth (S. cerevisiae deletion strains, locus YLR370C, strain arc18, stronger effect = lower value): 0.989 | normalized growth (S. cerevisiae deletion strains, locus YLR371W, strain rom2, stronger effect = lower value): 1.01 | normalized growth (S. cerevisiae deletion strains, locus YLR384C, strain iki3, stronger effect = lower value): 1 | normalized growth (S. cerevisiae deletion strains, locus YLR418C, strain cdc73, stronger effect = lower value): 0.909 | normalized growth (S. cerevisiae deletion strains, locus YML016C, strain PPZ1, stronger effect = lower value): 0.993 | normalized growth (S. cerevisiae deletion strains, locus YML032C, strain rad52, stronger effect = lower value): 1.03 | normalized growth (S. cerevisiae deletion strains, locus YML120C, strain ndi1, stronger effect = lower value): 0.979 | normalized growth (S. cerevisiae deletion strains, locus YML124C, strain tub3, stronger effect = lower value): 0.995 | normalized growth (S. cerevisiae deletion strains, locus YMR058W, strain fet3, stronger effect = lower value): 0.995 | normalized growth (S. cerevisiae deletion strains, locus YMR078C, strain ctf18, stronger effect = lower value): 0.999 | normalized growth (S. cerevisiae deletion strains, locus YMR125W, strain sto1, stronger effect = lower value): 0.987 | normalized growth (S. cerevisiae deletion strains, locus YMR129W, stronger effect = lower value): 0.998 | normalized growth (S. cerevisiae deletion strains, locus YMR205C, strain PFK2, stronger effect = lower value): 0.983 | normalized growth (S. cerevisiae deletion strains, locus YMR223W, strain ubp8, stronger effect = lower value): 1.04 | normalized growth (S. cerevisiae deletion strains, locus YMR231W, strain pep5, stronger effect = lower value): 0.998 | normalized growth (S. cerevisiae deletion strains, locus YMR263W, strain SAP30, stronger effect = lower value): 0.966 and 1 | normalized growth (S. cerevisiae deletion strains, locus YMR307W, strain GAS1, stronger effect = lower value): 1.06 | normalized growth (S. cerevisiae deletion strains, locus YNL067W, strain RPL9B, stronger effect = lower value): 0.976 | normalized growth (S. cerevisiae deletion strains, locus YNL071W, strain lat1, stronger effect = lower value): 0.993 | normalized growth (S. cerevisiae deletion strains, locus YNL128W, strain TEP1, stronger effect = lower value): 0.946 and 1.02 | normalized growth (S. cerevisiae deletion strains, locus YNL153C, strain GIM3, stronger effect = lower value): 0.962 | normalized growth (S. cerevisiae deletion strains, locus YNL175C, strain NOP13, stronger effect = lower value): 0.998 | normalized growth (S. cerevisiae deletion strains, locus YNL183C, strain NPR1, stronger effect = lower value): 0.971 | normalized growth (S. cerevisiae deletion strains, locus YNL197C, strain WHI3, stronger effect = lower value): 1.02 | normalized growth (S. cerevisiae deletion strains, locus YNL209W, strain ssb2, stronger effect = lower value): 0.992 | normalized growth (S. cerevisiae deletion strains, locus YNL224C, strain SQS1, stronger effect = lower value): 1.01 | normalized growth (S. cerevisiae deletion strains, locus YNL233W, strain BNI4, stronger effect = lower value): 0.98 | normalized growth (S. cerevisiae deletion strains, locus YNL248C, strain rpa49, stronger effect = lower value): 0.982 | normalized growth (S. cerevisiae deletion strains, locus YNL250W, strain rad50, stronger effect = lower value): 0.995 | normalized growth (S. cerevisiae deletion strains, locus YNL271C, strain bni1, stronger effect = lower value): 0.996 | normalized growth (S. cerevisiae deletion strains, locus YNL298W, strain CLA4, stronger effect = lower value): 0.99 | normalized growth (S. cerevisiae deletion strains, locus YNL307C, strain MCK1, stronger effect = lower value): 0.999 | normalized growth (S. cerevisiae deletion strains, locus YNL322C, strain KRE1 (second series), stronger effect = lower value): 1 | normalized growth (S. cerevisiae deletion strains, locus YNL322C, strain KRE1, stronger effect = lower value): 0.978 | normalized growth (S. cerevisiae deletion strains, locus YNR049C, strain mso1, stronger effect = lower value): 0.996 | normalized growth (S. cerevisiae deletion strains, locus YNR052C, strain pop2, stronger effect = lower value): 0.992 | normalized growth (S. cerevisiae deletion strains, locus YOL006C, strain TOP1, stronger effect = lower value): 0.951 | normalized growth (S. cerevisiae deletion strains, locus YOL012C, strain htz1): 0.652 | normalized growth (S. cerevisiae deletion strains, locus YOL147C, strain pex11, stronger effect = lower value): 0.996 | normalized growth (S. cerevisiae deletion strains, locus YOR001W, strain rrp6, stronger effect = lower value): 0.964 | normalized growth (S. cerevisiae deletion strains, locus YOR061W, strain CKA2, stronger effect = lower value): 0.958 | normalized growth (S. cerevisiae deletion strains, locus YOR069W, strain VPS5, stronger effect = lower value): 0.993 | normalized growth (S. cerevisiae deletion strains, locus YOR070C, strain gyp1, stronger effect = lower value): 0.997 | normalized growth (S. cerevisiae deletion strains, locus YOR080W, strain dia2, stronger effect = lower value): 0.999 | normalized growth (S. cerevisiae deletion strains, locus YOR083W, strain WHI5 (second series), stronger effect = lower value): 1.01 | normalized growth (S. cerevisiae deletion strains, locus YOR083W, strain WHI5, stronger effect = lower value): 0.978 | normalized growth (S. cerevisiae deletion strains, locus YOR106W, strain vam3, stronger effect = lower value): 0.987 | normalized growth (S. cerevisiae deletion strains, locus YOR136W, strain idh2, stronger effect = lower value): 1.01 | normalized growth (S. cerevisiae deletion strains, locus YOR144C, strain elg1, stronger effect = lower value): 0.99 | normalized growth (S. cerevisiae deletion strains, locus YOR184W, strain ser1, stronger effect = lower value): 1.05 | normalized growth (S. cerevisiae deletion strains, locus YOR231W, strain MKK1, stronger effect = lower value): 0.824 (active) | normalized growth (S. cerevisiae deletion strains, locus YOR265W, strain rbl2, stronger effect = lower value): 0.989 | normalized growth (S. cerevisiae deletion strains, locus YOR270C, strain vph1, stronger effect = lower value): 0.991 | normalized growth (S. cerevisiae deletion strains, locus YOR290C, strain snf2, stronger effect = lower value): 0.958 | normalized growth (S. cerevisiae deletion strains, locus YOR316C, strain cot1, stronger effect = lower value): 0.985 | normalized growth (S. cerevisiae deletion strains, locus YPL051W, strain arl3, stronger effect = lower value): 0.999 | normalized growth (S. cerevisiae deletion strains, locus YPL055C, strain LGE1, stronger effect = lower value): 0.935 | normalized growth (S. cerevisiae deletion strains, locus YPL078C, strain atp4, stronger effect = lower value): 0.983 | normalized growth (S. cerevisiae deletion strains, locus YPL106C, strain sse1, stronger effect = lower value): 0.979 | normalized growth (S. cerevisiae deletion strains, locus YPL240C, strain hsp82, stronger effect = lower value): 0.989 | normalized growth (S. cerevisiae deletion strains, locus YPL241C, strain CIN2, stronger effect = lower value): 1 | normalized growth (S. cerevisiae deletion strains, locus YPL256C, strain CLN2, stronger effect = lower value): 0.946 | normalized growth (S. cerevisiae deletion strains, locus YPR119W, strain clb2, stronger effect = lower value): 0.993 | normalized growth (S. cerevisiae deletion strains, locus YPR141C, strain kar3, stronger effect = lower value): 0.968 | normalized growth (S. cerevisiae deletion strains, locus YPR163C, strain tif3, stronger effect = lower value): 0.991 | normalized growth (S. cerevisiae deletion strains, locus YPR167C, strain met16, stronger effect = lower value): 0.983 | normalized growth (S. cerevisiae deletion strains, strain wtn01, stronger effect = lower value): 0.974 | normalized growth (S. cerevisiae strains, strain wild type, stronger effect = lower value): 0.991
